Screening data: PubChem BioAssay, National Center for Advancing Translational Sciences (NCATS)
NPC1 promoter act: qHTS Assay for NPC1 Promoter Activators; Huh7 NPC1 promoter luciferase reporter, 24 h; 320,000 tested, 2.4% active; Potency, µM (highest dose often 9.22 µM), inactives show at the highest dose activation, actives largely listed as activators; further: % of control where 0% means no effect; nearly all actives have a fitted effect of over 60% in size
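Luciferase expression driven by the NPC1 promoter was measured in stably transfected Huh7 cells after a 24 h compound incubation, using a luciferase reagent and a luminescence read.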
uPA generation: qHTS for Inhibitors of Cell Surface uPA Generation; cell surface uPA generation assay, qHTS; Potency, µM (series often up to 38.3 µM), for inactives: top-dose activity change, negative = inhibition, hits mostly inhibitors; 330,000 tested, 0.31% active; active means well fitted inhibition curve with a large enough effect; inconclusive means small, poorly fitted or top-dose-only effect; inactive means no such curve, though single readings can be large or run the other way; tested in mouse RAW 264.7 cells; further: on the % scale 0 is the no-effect control and ±100 the full control effect; nearly all actives have a fitted effect of over 55% in size
Rab9 prom act: qHTS Assay for Rab9 Promoter Activators | Huh7 Rab9 promoter-luciferase reporter, luminescence, 24 h | 320,000 tested, 2.8% active | AID 485297, 2010 | Potency, µM (doses to about 9.22 µM), for inactives: top-dose activation, negative = inhibition, usual class: activators; further: % of control where 0% means no effect; nearly all actives have a fitted effect of over 60% in size
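Steps: seed 1500 Huh7 Rab9-luc cells per well, rest 2 h at 37 °C; add compound in DMSO; incubate 24 h; add luciferase reagent, 10 min ambient; read luminescence.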
FLuc counter: qHTS profiling assay for firefly luciferase inhibitor/activator using purifed enzyme and Km concentrations of substrates (counterscreen for miR-21 project) | Luciferin 4-monooxygenase (Photinus pyralis), P08659 | purified FLuc, Km substrates, luminescence inhibition | Potency, µM (top dose mostly 57.5 µM), inactives show at the highest dose activity change, negative = inhibition, hits mostly inhibitors | 360,000 tested, 6.9% active;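 further: plate controls were vehicle for no effect and reference inhibitor for full effect; nearly all actives have a fitted effect of over 55% in size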
Target sequence (P08659 whole entry, looked up): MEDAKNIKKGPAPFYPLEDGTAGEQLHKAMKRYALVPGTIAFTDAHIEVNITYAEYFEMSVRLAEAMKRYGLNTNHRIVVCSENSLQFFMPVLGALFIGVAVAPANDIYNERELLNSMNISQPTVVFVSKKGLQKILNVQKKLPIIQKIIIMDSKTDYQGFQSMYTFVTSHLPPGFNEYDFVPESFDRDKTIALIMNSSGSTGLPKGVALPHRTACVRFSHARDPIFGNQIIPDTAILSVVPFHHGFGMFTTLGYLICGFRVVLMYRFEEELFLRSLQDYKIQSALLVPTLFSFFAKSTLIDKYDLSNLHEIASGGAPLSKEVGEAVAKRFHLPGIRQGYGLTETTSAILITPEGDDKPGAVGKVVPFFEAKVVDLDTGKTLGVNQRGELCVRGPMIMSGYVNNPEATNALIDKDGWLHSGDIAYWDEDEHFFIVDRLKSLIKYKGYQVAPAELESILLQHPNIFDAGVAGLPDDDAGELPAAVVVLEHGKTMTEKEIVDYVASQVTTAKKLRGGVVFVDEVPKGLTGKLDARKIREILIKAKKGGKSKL
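Biochemical qHTS of compounds, final roughly 60 µM downward over six points, against 10 nM purified firefly luciferase using Km concentrations of substrates (10 uM D-luciferin, 10 uM ATP) in Tris acetate pH 7.5 buffer; luminescence output.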
SMN2 splice enh: qHTS Assay for Enhancers of SMN2 Splice Variant Expression; Potency, µM (top dose mostly 46.1 µM), inactives show at the top dose activity change, positive = activation, most hits filed as activators; HEK293 SMN2-luciferase splicing reporter, luminescence, 30-36 h; AID 1458, 2008; 210,000 tested, 2.8% active; further: % of control where 0% means no effect; nearly all actives have a fitted effect of over 55% in size
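qHTS luciferase splicing reporter: luminescence rises when SMN2 exon 7 is included in transfected HEK293 cells. Compound exposure lasted 30-36 h at 37C, with 4.5 mM final sodium butyrate as control, followed by a ONE-Glo read.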
ELG1 genotoxic: qHTS screen for small molecules that induce genotoxicity in human embryonic kidney (HEK293T) cells expressing luciferase-tagged ELG1 | HEK293T ELG1-luciferase reporter, luminescence, 16 h | Potency, µM (series often up to 46 µM), inactives show top-dose activity change, positive = activation, most hits filed as activators | 330,000 tested, 1.3% active; further: % of control where 0% means no effect; nearly all actives have a fitted effect of over 60% in size
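HEK293T cells expressing luciferase-tagged ELG1 were treated with compound or DMSO for 16 hr at 37°C. Luciferase activity was then read after 30 min with ONE-Glo at room temperature; rising signal flags genetic stress.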
An asterisk follows results filed as active; ? = inconclusive; nt = no result given; [ ] = another dose, or the depositor's remark. This is a sample that favours compounds with a hit; in the whole collection about 7.3% have one here. Unless noted, the call rests on the fitted dose curve; in most records, active means well fitted curve in the direction sought with a large enough effect; inconclusive means small, poorly fitted or top-dose-only effect, or another doubt; inactive means no such curve, though single readings can be large; an effect the other way counts as inactive or inconclusive. Potency means the concentration at half of the fitted maximal effect.

SMILES	NPC1 promoter act	uPA generation	Rab9 prom act	FLuc counter	SMN2 splice enh	ELG1 genotoxic
O=C(NNc1c2ccccc2nc2ccccc12)c1cccc(O)c1	0%	-3%	-1%	24µM*	-34%	-7%
Cc1occc1C(=O)N/N=C/c1ccc2c(c1)OCO2	0.5µM*	-12%	0.35µM*	3.8µM*	nt	?
Cn1c(/C(C#N)=C/c2cccc(O)c2)nc2ccccc21	28%	-11%	?	13µM*	?	?
CC1=C/C(=C\c2ccc(Br)o2)C(=O)O1	-4%	8%	1%	0%	1%	0%
CC(C)c1nnc(NC(=O)CC(=O)Nc2ccccc2C(=O)O)s1	2.5µM*	1%	3.5µM*	4.8µM*	-17%	?
Cc1ccc(-n2nc(C)c3nc(CCC(=O)Nc4ccc(F)cc4)c(=O)n(C)c32)cc1	nt	nt	nt	-2%	nt	nt
O=C(/C=C/Nc1ccc(F)c(Cl)c1)c1ccccc1	?	-22%	3.5µM*	2.4µM*	nt	18µM*
CCc1ccccc1N(C)C(=O)c1cn(-c2cccc(OC)c2)c(=O)c2ccccc12	nt	nt	nt	-1%	nt	nt
Cc1ccc(OCc2ccc(-c3ccccc3)cc2)c([N+](=O)[O-])n1	18%	-1%	21%	?	nt	27%
Cc1cc(/C=N/NC(N)=S)c(C)n1-c1cccc(Cl)c1	-3%	-4%	-7%	-5%	-18%	-2%
O=C(CSc1ncn[nH]1)Nc1ccc(OCc2ccccc2)cc1	29%	2%	?	17µM*	?	?
O=C(CCl)Nc1ccc(Oc2cnc3ccccc3n2)cc1	-10%	nt	17%	3%	-74%	-2%
CCOc1ccc(N(C(C)C(=O)N2CCCCCC2)S(C)(=O)=O)cc1 (centres undefined)	-9%	22%	2%	2%	nt	-6%
Cc1ccccc1CCNC(=O)c1cc2ccccn2n1	nt	nt	nt	11µM*	nt	nt
N#Cc1cc2cc3c(cc2nc1SCC(=O)N1CCCC1)OCCO3	?	7%	?	3%	nt	3%
Cc1ccc2c(c1)-c1c(cnc3cc(-c4ccc(Cl)cc4)nn13)CO2	nt	nt	nt	-7%	3%	nt
CC1CCN(CCCn2c(=S)[nH]c3c(sc4ccccc43)c2=O)CC1	2%	-4%	18%	15µM*	28%	-1%
CC(C)(C)Nc1ncnc2sc(-c3ccccc3)cc12	-1%	-23%	-1%	?	nt	-4%
COC(=O)c1c(NC(=O)CCCOc2ccccc2C)sc2c1CCC2	nt	nt	nt	4%	-8%	nt
Oc1ccccc1C1=Nc2nc3ccccc3n2C(c2ccccc2)C1 (centres undefined)	7%	-8%	16%	11µM*	19%	?
O=C(OC1CCCCC1)c1cc2ccccc2oc1=O	?	-2%	?	7.6µM*	nt	?
COc1cccc(N2CCN(c3cnc4ccccc4n3)CC2)c1	?	2%	1.6µM*	24µM*	14%	8%
CCOc1ccc(CC(=O)Nc2ccc(NC(=O)c3ccco3)cc2)cc1OCC	-4%	8%	1%	-1%	-61%	4%
CC(C)N=c1scc(-c2cccs2)n1/N=C/c1ccc(O)c(O)c1O	2%	-19%	5%	24µM*	3%[1.84 µM]	?
COc1cccc(C(=O)Nc2cccc3cccnc23)c1OC	10%	6%	1%	24µM*	nt	9%
COc1cc(CNc2ccc3c(c2)ncn3C(C)C)cc(OC)c1OC	nt	nt	nt	3%	-10%	nt
CCN(CC)CCCNC(=O)CCC(=O)Nc1ccc2nc(N3CCCCC3)cc(C)c2c1	12%	-5%	-6%	-4%	-7%	7%
COc1cccc(/C=C2\SC(=S)N(C(C(=O)O)c3ccccc3)C2=O)c1OC (centres undefined)	0%	1%	-4%	?	nt	0%
COc1ccccc1NC(=O)CSc1nnc(CCNC(=O)c2ccc(C)cc2)n1C	9%	-19%	25%	15µM*	nt	6%
